{"source": "PubChem BioAssay AID1460", "about": "(National Center for Advancing Translational Sciences (NCATS), 2008)", "note": "Screen size: about 270,000 compounds; about 5,800 (2.1%) were called active. Entries that show only a call come without a potency. About 16% were inconclusive and are not listed. Calls come from the whole dose curve; as a rule, active = well fitted inhibition curve with a large enough effect; inconclusive = small, poorly fitted or top-dose-only effect; inactive = flat fitted curve, though single readings scatter. The sample as a whole holds a higher share of actives than the screen did. Potency is the fitted concentration of half-maximal effect.", "data": [{"target": "Microtubule-associated protein tau (Homo sapiens) (UniProt P10636)", "sequence (P10636 561-689 P618L limits assumed)": "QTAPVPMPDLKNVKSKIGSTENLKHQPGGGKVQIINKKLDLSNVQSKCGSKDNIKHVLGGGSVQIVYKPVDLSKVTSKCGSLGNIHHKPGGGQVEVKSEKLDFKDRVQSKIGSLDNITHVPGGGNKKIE", "assay": "qHTS for Inhibitors of Tau Fibril Formation, Thioflavin T Binding; note: nearly all actives have a fitted effect of over 55% in size", "details": "recombinant tau K18 P301L (four-repeat tau fragment), heparin-induced fibrillization, ThT fluorescence; series mostly up to 57.4 µM", "summary_of_the_method": "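Heparin-induced (20 uM) aggregation of recombinant human K18 P301L tau, 15 uM unlabeled with 0.24 uM labeled, pH 7 acetate buffer, 6 hr at 37 C with compound. Fibrils quantified by 30 uM ThT fluorescence after 1 hr ambient incubation.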", "values": [{"smiles": "CCC(C)(C)NC(=O)C1c2ccccc2Oc2ccccc21", "Potency": "inactive"}, {"smiles": "Cc1ccc2c(c1)c1c(c(=O)n(-c3ccccc3)c(=O)n1CC(=O)c1ccc(Cl)cc1)n2C", "Potency": "inactive"}, {"smiles": "COc1ccc2[nH]c3c(c2c1)CCN(C(=O)CCC1CCCC1)C3c1ccc(F)cc1", "note": "(stereo unspecified)", "Potency": "inactive"}, {"smiles": "COc1ccc(C(=O)Nc2onc3c2CCCC3)cc1", "Potency": "inactive"}, {"smiles": "O=C(Nc1ccccc1)Nc1ccccc1C(=O)NCc1ccco1", "Potency": "inactive"}, {"smiles": "Cc1cc(C(=O)N/N=C/c2ccc(O)c([N+](=O)[O-])c2)c(C)n1-c1ccc(F)cc1", "Potency": "14.1 µM (active)"}, {"smiles": "CCn1c(-c2cc(OC)ccc2OC)csc1=Nc1c(C)n(C)n(-c2ccccc2)c1=O", "Potency": "inactive"}, {"smiles": "CCc1nc2onc(C)c2c(=O)n1CC(=O)O", "Potency": "inactive"}, {"smiles": "CCN(CC)c1ccc2c(Nc3ccccc3)c(C=O)c(=O)oc2c1", "Potency": "inactive"}, {"smiles": "CCCCC(C(=O)OCC(=O)c1ccc(OC)cc1)N1C(=O)c2ccccc2C1=O", "note": "(stereo unspecified)", "Potency": "inactive"}, {"smiles": "CCc1ccc(NC(=O)CSc2nc3c([nH]c4ccccc43)c(=O)n2-c2cccc(OC)c2)cc1", "Potency": "inactive"}, {"smiles": "COCCn1c(C)cc(C2=NNC(=Nc3ccc(F)cc3)SC2)c1C", "Potency": "inactive"}, {"smiles": "COc1ccc(CCNC(=O)c2cc3cccc4c3n2CC(C)S4)c(OC)c1OC", "note": "(stereo unspecified)", "Potency": "inactive"}, {"smiles": "N#Cc1c2c(c(-c3ccccc3)[nH]c1=O)CCCC2", "Potency": "inactive"}, {"smiles": "COc1cc(/C=N/NC(=O)c2ccccc2)ccc1OS(=O)(=O)c1ccccc1", "Potency": "inactive"}, {"smiles": "CC1(C)CC(CC(=O)O)C(=O)O1", "note": "(stereo unspecified)", "Potency": "inactive"}, {"smiles": "COc1cc2nc(SCc3ccc(F)cc3)n3nc(CCn4c(C)nc5ccccc54)nc3c2cc1OC", "Potency": "inactive"}, {"smiles": "CCC(=O)N1c2ccccc2CC1C(=O)N1CCN(c2ccccc2F)CC1", "note": "(stereo unspecified)", "Potency": "inactive"}, {"smiles": "COc1ccc(N2CCN(C(=O)CSc3ncnc4c3cnn4-c3ccc(OC)cc3)CC2)cc1", "Potency": "inactive"}, {"smiles": "COc1ccc2c(c1)C(=C(C#N)C#N)C(=O)N2CCc1ccccc1", "Potency": "28.2 µM (active)"}, {"smiles": "CC(C)(C)c1ccc(NC(=O)NCc2ccco2)cc1", "Potency": "inactive"}, {"smiles": "CCOC(=O)C1CCC(CN(Cc2ccc(OC)cc2)S(=O)(=O)c2ccc(F)c(C(=O)Nc3cc(C)ccc3C)c2)CC1", "note": "(stereo unspecified)", "Potency": "inactive"}, {"smiles": "O=C1c2ccccc2-c2ncnc3c(N4CCOCC4)cc(N4CCOCC4)c1c23", "Potency": "8.91 µM (active)"}, {"smiles": "COc1ccccc1N1CCN(c2ncnc3onc(-c4ccc(F)cc4)c23)CC1", "Potency": "inactive"}, {"smiles": "CCc1ccc2nc3sc(C(=O)Nc4nnc(CC)s4)c(N)c3cc2c1", "Potency": "3.98 µM (active)"}, {"smiles": "N#Cc1ccccc1Cn1cnc2nc3c(cc2c1=O)CCCC3", "Potency": "inactive"}, {"smiles": "CC/C(=N/Nc1ccccc1)c1cnnc(SC)n1", "Potency": "7.08 µM (active)"}, {"smiles": "Cc1cccc(NC(=O)N2CCC(CN3CCc4ccccc4C3)CC2)c1C", "Potency": "inactive"}, {"smiles": "O=C(c1cccnc1)N(c1cc2sc(=O)oc2c2ccccc12)S(=O)(=O)c1ccccc1", "Potency": "11.2 µM (active)"}, {"smiles": "CCNC(=O)N1c2ccccc2Sc2ccccc21", "Potency": "inactive"}, {"smiles": "O=[N+]([O-])c1cc(S(=O)(=O)Nc2cccc(Cl)c2)ccc1N=Nc1c(O)[nH]c2ccccc12", "Potency": "10 µM (active)"}]}]}
